Compounds with a hit are over-represented: about 2.8% of the library has one in this group of screens.
PME-1 inh: PME-1 (human) inhibition; Q9Y570; recombinant PME-1, FP-Rh probe fluorescence polarization; inhibition, % at 5.9 µM; hit rate 0.53% among 320,000; AID 2130;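 active = inhibition above the campaign mean of all compounds plus 3 SD, cut at about 26% in these data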;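 also: competitive labeling of PME-1 active site by serine hydrolase directed probe; inhibitors block probe labeling so polarization falls and inhibition rises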
PAFAH2 inh: PAFAH2 (human) inhibition. inhibition, % at 3.39 µM. recombinant PAFAH2, FP-rhodamine activity probe, fluorescence polarization. hit rate 0.99% among 340,000. Q99487;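 active = inhibition above the mean over all tested compounds plus 3 SD, cut at about 30% in these data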;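 also: inhibitors block probe labeling of enzyme so polarization drops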
Fam108B counter: counter-screen for RBBP9 inhibitors: inhibitors of mouse Fam108B; recombinant Fam108B, FP-Rh probe fluorescence polarization; inhibition, % at 9.51 µM; hit rate 0.33% among 300,000; AID 1947;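 active = inhibition above the screen mean inhibition plus 3 SD, computed separately per campaign, cut at about 18% in these data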;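 also: inhibitors lower polarization as less probe binds the enzyme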
PAFAH1B3 FP inh: inhibitors of human PAFAH1B3. inhibition, % at 3.39 µM. Q15102. recombinant PAFAH1B3, FP-rhodamine probe, fluorescence polarization. hit rate 0.28% among 340,000;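 active = inhibition above the screen-wide average of all tested compounds plus 3 SD, cut at about 25% in these data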
Target sequence (Q15102 whole entry, looked up): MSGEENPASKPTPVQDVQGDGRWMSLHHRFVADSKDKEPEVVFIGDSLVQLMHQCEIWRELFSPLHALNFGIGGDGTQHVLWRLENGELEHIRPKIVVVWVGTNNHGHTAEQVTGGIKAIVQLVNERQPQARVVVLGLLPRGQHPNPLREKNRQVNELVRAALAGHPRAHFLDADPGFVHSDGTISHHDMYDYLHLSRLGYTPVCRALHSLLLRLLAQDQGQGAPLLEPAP
PAFAH1B2 inh: blocks human PAF acetylhydrolase 1b catalytic subunit 2; P68402; recombinant PAFAH1B2, FP-rhodamine activity probe, fluorescence polarization; AID 492953; hit rate 1.2% among 340,000; inhibition, % at 3.39 µM;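 active = inhibition above the mean of all tested compounds plus 3 SD, cut at about 24% in these data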
pPAFAH FP inh: inhibitors of human plasma PAF acetylhydrolase (pPAFAH); Q13093; recombinant pPAFAH, FP-rhodamine probe fluorescence polarization; inhibition, % at 3.39 µM; hit rate 1.5% among 330,000; AID 463082;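 active = inhibition above the mean inhibition across the screen plus 3 SD, cut at about 25% in these data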;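 also: inhibitors block binding of the rhodamine activity-based probe so polarization drops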
Target sequence (Q13093 whole entry, looked up): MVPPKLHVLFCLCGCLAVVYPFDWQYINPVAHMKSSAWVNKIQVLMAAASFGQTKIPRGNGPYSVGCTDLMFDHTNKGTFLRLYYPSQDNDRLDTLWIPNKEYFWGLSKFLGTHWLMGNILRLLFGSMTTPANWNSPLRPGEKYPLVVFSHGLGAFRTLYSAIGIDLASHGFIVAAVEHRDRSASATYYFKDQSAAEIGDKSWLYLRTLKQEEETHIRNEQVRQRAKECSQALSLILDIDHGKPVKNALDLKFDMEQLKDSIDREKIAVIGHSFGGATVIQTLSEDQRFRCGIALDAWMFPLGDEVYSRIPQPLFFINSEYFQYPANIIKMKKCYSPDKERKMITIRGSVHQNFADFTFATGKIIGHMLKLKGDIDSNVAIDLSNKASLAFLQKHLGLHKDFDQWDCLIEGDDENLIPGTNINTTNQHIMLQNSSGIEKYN
Numbers stand for hits.

What do the screens show for `Cc1ccc(C)c(N2CCN(C(=O)c3ccc4nc(-c5ccco5)c(-c5ccco5)nc4c3)CC2)c1`?
PME-1 inh: inactive; PAFAH2 inh: inactive; Fam108B counter: inactive; PAFAH1B3 FP inh: inactive; PAFAH1B2 inh: inactive; pPAFAH FP inh: 31.1

What do the screens show for `O=C(COc1ccc(S(=O)(=O)N2CCCC2)cc1)N1CCCC1`?
PME-1 inh: inactive; PAFAH2 inh: inactive; Fam108B counter: inactive; PAFAH1B3 FP inh: inactive; PAFAH1B2 inh: inactive; pPAFAH FP inh: 31

Results for CCOc1ccc(NC(=O)Nc2ccc3c(c2)N(C)C(=O)CS3)cc1 ?
PME-1 inh: 33; PAFAH2 inh: inactive; Fam108B counter: inactive; PAFAH1B3 FP inh: inactive; PAFAH1B2 inh: inactive; pPAFAH FP inh: inactive

What do the screens show for `COc1cc(C(=O)ON=C2C(C)=CC(=O)C=C2C)cc(OC)c1OC`?
PME-1 inh: inactive; PAFAH2 inh: 83; Fam108B counter: inactive; PAFAH1B3 FP inh: inactive; PAFAH1B2 inh: inactive; pPAFAH FP inh: inactive

What do the screens show for `Nc1ncccc1C(=O)OCC(=O)N1CCN(S(=O)(=O)c2ccc(Cl)cc2)CC1`?
PME-1 inh: inactive; PAFAH2 inh: inactive; PAFAH1B3 FP inh: inactive; PAFAH1B2 inh: 24; pPAFAH FP inh: inactive

What do the screens show for `CC(C)c1ccc(N(CC(=O)NCCCN2CCOCC2)S(=O)(=O)c2ccccc2)cc1`?
PAFAH2 inh: inactive; PAFAH1B3 FP inh: inactive; PAFAH1B2 inh: inactive

How did CN(C)C(CNC(=O)c1ccc(NC(=O)CC#N)cc1)c1ccccc1 (centres undefined) do in these assays?
PME-1 inh: inactive; PAFAH2 inh: inactive; Fam108B counter: inactive; PAFAH1B3 FP inh: inactive; PAFAH1B2 inh: inactive; pPAFAH FP inh: inactive

What do the screens show for `CC(=O)Cc1nsc(NC(=O)c2ccc(COc3ccccc3)o2)n1`?
PME-1 inh: inactive; PAFAH2 inh: inactive; Fam108B counter: inactive; PAFAH1B3 FP inh: inactive; PAFAH1B2 inh: inactive; pPAFAH FP inh: 27

Results for O=C(CC1C[C@H](C(=O)N2CCOCC2)[C@@]2(CCC3CCCC3)c3[nH]c4ccccc4c3CCN2C1=O)NCCCn1ccnc1 (some centres undefined) ?
PAFAH2 inh: inactive; PAFAH1B3 FP inh: inactive; PAFAH1B2 inh: inactive; pPAFAH FP inh: inactive

Results for C[C@H](CO)N1C[C@H](C)[C@@H](CN(C)C(=O)Nc2ccc(C(F)(F)F)cc2)Oc2c(NC(=O)CCC(F)(F)F)cccc2C1=O ?
PAFAH2 inh: inactive; PAFAH1B3 FP inh: inactive; PAFAH1B2 inh: 28; pPAFAH FP inh: inactive

What do the screens show for `Cn1c(N)c(C(=O)CSc2nc(C3CC3)n(-c3ccccc3)n2)c(=O)[nH]c1=O`?
PME-1 inh: inactive; PAFAH2 inh: inactive; PAFAH1B3 FP inh: inactive; PAFAH1B2 inh: inactive; pPAFAH FP inh: 31.8

What do the screens show for `COC(=O)C1=NNC(C(=O)OC)C1c1ccccc1` (centres undefined)?
PAFAH2 inh: inactive; PAFAH1B3 FP inh: inactive; PAFAH1B2 inh: inactive

Results for O=C(NNC(=O)C1CCN(S(=O)(=O)c2ccc(Cl)cc2)CC1)c1ccc(Cl)cc1 ?
PME-1 inh: inactive; PAFAH2 inh: inactive; Fam108B counter: inactive; PAFAH1B3 FP inh: inactive; PAFAH1B2 inh: inactive; pPAFAH FP inh: inactive

What do the screens show for `O=C(/C=C/c1ccc(S(=O)(=O)NCc2ccco2)cc1)NCc1ccccc1Cl`?
PME-1 inh: inactive; PAFAH2 inh: inactive; Fam108B counter: inactive; PAFAH1B3 FP inh: inactive; PAFAH1B2 inh: inactive; pPAFAH FP inh: 32

How did Cc1c(Cl)cnc(NC(=O)COC(=O)C2CC3CCCC(C2)C3=O)c1Cl (centres undefined) do in these assays?
PME-1 inh: inactive; PAFAH2 inh: inactive; PAFAH1B3 FP inh: inactive; PAFAH1B2 inh: inactive; pPAFAH FP inh: inactive

What do the screens show for `c1ccc2c(c1)OCCc1c-2[nH]c2ccccc12`?
PME-1 inh: 33; PAFAH2 inh: inactive; Fam108B counter: inactive; PAFAH1B3 FP inh: inactive; PAFAH1B2 inh: inactive; pPAFAH FP inh: inactive

What do the screens show for `COc1ccc(/C=C/C(=O)CC(O)(c2ccccc2)C(F)(F)F)cc1` (centres undefined)?
PME-1 inh: inactive; PAFAH2 inh: inactive; Fam108B counter: inactive; PAFAH1B3 FP inh: inactive; PAFAH1B2 inh: 25.5; pPAFAH FP inh: inactive

Results for O=c1[nH]nc(SC2CCCCC2)c(=O)[nH]1 ?
PAFAH2 inh: inactive; PAFAH1B3 FP inh: inactive; PAFAH1B2 inh: inactive

What do the screens show for `CC(=O)NCC(=O)NNC1CC(=O)N(c2cccc(Cl)c2)C1=O` (centres undefined)?
PME-1 inh: inactive; PAFAH2 inh: inactive; Fam108B counter: inactive; PAFAH1B3 FP inh: inactive; PAFAH1B2 inh: inactive; pPAFAH FP inh: inactive

How did O=C1N[C@@H](Cc2c[nH]c3ccccc23)COC(=O)[C@H](Cc2ccc(F)cc2)C/C=C\C[C@H]1CC(=O)N(CCO)Cc1ccccc1 do in these assays?
PAFAH2 inh: inactive; PAFAH1B3 FP inh: inactive; PAFAH1B2 inh: inactive; pPAFAH FP inh: inactive

Results for C=CCC[C@H](Cc1ccc(F)cc1)C(=O)OC[C@@H](Cc1c[nH]c2ccccc12)NC(=O)[C@@H](CC=C)CC(=O)N[C@@H](CO)Cc1ccccc1 ?
PAFAH2 inh: inactive; PAFAH1B3 FP inh: inactive; PAFAH1B2 inh: inactive; pPAFAH FP inh: inactive

What do the screens show for `COc1ccc(C(=O)N2CCNC(=O)C2)cc1S(=O)(=O)Nc1ccc(Br)cc1`?
PME-1 inh: inactive; PAFAH2 inh: inactive; PAFAH1B3 FP inh: inactive; PAFAH1B2 inh: inactive; pPAFAH FP inh: 34

Results for CN(C)C(=O)CCc1ccc2c3c([nH]c2c1)[C@]1(C)[C@@H](C(=O)N2CCCCC2)C[C@H](CC(=O)NCC24CC5CC(CC(C5)C2)C4)C(=O)N1CC3 ?
PAFAH2 inh: inactive; PAFAH1B3 FP inh: inactive; PAFAH1B2 inh: inactive; pPAFAH FP inh: 31.0

What do the screens show for `Cc1ccc(CNn2cnnc2SCc2ccc(F)cc2)cc1`?
PME-1 inh: inactive; PAFAH2 inh: inactive; Fam108B counter: inactive; PAFAH1B3 FP inh: inactive; PAFAH1B2 inh: 28; pPAFAH FP inh: inactive

How did CCn1c(SCC(=O)c2ccc3c(c2)Cc2ccccc2-3)nnc1-c1ccc(N)cc1 do in these assays?
PME-1 inh: inactive; PAFAH2 inh: inactive; Fam108B counter: inactive; PAFAH1B3 FP inh: inactive; PAFAH1B2 inh: inactive; pPAFAH FP inh: inactive

What do the screens show for `Cc1ccc(S(=O)(=O)N2CCc3c2cc([N+](=O)[O-])cc3[N+](=O)[O-])cc1`?
PME-1 inh: inactive; PAFAH2 inh: inactive; Fam108B counter: inactive; PAFAH1B3 FP inh: inactive; PAFAH1B2 inh: inactive; pPAFAH FP inh: inactive

Results for CCOc1cccc(/C=C/c2ccc3cccc(O)c3n2)c1O ?
PME-1 inh: 35.8; PAFAH2 inh: inactive; Fam108B counter: inactive; PAFAH1B3 FP inh: inactive; PAFAH1B2 inh: inactive; pPAFAH FP inh: inactive

How did O=C1CCC/C(=N/Nc2ccc(Cl)cc2)C1 do in these assays?
PME-1 inh: inactive; PAFAH2 inh: inactive; Fam108B counter: inactive; PAFAH1B3 FP inh: inactive; PAFAH1B2 inh: inactive; pPAFAH FP inh: 26.7

What do the screens show for `CCC(=O)N(Cc1c(C)nn(-c2ccccc2)c1Cl)c1ccc(Cl)cc1`?
PME-1 inh: inactive; PAFAH2 inh: inactive; Fam108B counter: inactive; PAFAH1B3 FP inh: inactive; PAFAH1B2 inh: 24.4; pPAFAH FP inh: inactive

Source: PubChem
